Laboratory results reported in the supplement of paper PMC3334620.
Over roughly 33,000 sequences, “E-score (-0.5 to 0.5)” has its median near -0.053; the highest 2% begin near 0.37. For the sample, the highest values were picked, then their nearest neighbours and some sequences at random.

target: Hap1 (UniProt P0CE41); assay: PBM E-score (8-mer binding enrichment) (E-score (-0.5 to 0.5)); higher = stronger / more preferred TF binding; details: protein concentration: 200 nM; construct: GST-DNA-binding domain
How it was run: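 Yeast transcription factors carrying a GST tag, as full-length proteins or DNA-binding domains, were produced by PURExpress in vitro transcription/translation. About 100-200 nM protein was applied to universal all-10-mer Agilent arrays, double-stranded by primer extension on fresh or once-stripped slides. Bound protein was detected with fluorescent anti-GST, and scans were normalised with masliner. The Universal PBM Analysis Suite gave each ungapped eight-base word, pooled with its reverse complement, an E-score, a modified Wilcoxon-Mann-Whitney statistic.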

Sequence of UniProt P0CE41 (P0CE41 whole entry, the tested form may be a part): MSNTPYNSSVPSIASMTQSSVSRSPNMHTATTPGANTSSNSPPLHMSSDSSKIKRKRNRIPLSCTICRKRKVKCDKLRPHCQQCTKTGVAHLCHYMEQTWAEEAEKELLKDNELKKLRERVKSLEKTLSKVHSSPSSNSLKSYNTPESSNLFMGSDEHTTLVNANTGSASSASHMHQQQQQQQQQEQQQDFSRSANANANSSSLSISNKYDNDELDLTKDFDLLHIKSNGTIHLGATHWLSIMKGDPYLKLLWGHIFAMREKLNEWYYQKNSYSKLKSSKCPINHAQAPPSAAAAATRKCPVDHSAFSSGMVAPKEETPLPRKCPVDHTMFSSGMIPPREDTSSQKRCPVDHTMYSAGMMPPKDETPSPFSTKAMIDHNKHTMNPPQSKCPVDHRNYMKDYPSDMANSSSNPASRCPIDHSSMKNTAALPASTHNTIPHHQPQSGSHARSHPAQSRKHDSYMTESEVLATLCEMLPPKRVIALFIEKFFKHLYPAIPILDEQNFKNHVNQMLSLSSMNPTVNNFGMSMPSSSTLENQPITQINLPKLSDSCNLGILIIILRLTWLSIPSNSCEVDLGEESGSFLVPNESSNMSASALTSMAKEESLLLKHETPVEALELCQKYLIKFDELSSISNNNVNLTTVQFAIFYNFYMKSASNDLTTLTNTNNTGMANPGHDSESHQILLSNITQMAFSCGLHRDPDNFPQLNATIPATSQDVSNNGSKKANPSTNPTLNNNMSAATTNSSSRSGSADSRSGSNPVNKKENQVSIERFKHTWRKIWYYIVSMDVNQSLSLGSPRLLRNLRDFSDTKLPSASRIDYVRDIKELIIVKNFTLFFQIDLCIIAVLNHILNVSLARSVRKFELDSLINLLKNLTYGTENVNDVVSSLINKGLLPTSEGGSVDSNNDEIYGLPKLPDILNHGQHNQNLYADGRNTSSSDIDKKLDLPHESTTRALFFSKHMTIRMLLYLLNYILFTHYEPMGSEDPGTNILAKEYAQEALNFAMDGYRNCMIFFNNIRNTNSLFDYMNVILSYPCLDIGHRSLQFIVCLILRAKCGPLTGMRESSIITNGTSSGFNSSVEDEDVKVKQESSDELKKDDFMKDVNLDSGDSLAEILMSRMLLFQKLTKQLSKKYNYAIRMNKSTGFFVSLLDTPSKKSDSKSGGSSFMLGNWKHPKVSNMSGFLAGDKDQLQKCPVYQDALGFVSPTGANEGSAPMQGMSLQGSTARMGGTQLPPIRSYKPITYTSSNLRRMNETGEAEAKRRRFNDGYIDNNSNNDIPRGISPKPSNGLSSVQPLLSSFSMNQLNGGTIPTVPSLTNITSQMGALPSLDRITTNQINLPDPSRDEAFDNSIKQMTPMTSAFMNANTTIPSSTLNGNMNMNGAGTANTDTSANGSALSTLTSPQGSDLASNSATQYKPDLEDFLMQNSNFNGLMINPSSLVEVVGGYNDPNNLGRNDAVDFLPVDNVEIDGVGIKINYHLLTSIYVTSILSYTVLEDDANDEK

Point of comparison: ACACACCC, “PBM E-score” value 0.117. Against it:
- TAATCGGA — higher, 0.317
- CAATCGGG — higher, 0.205
- CTATCGAA — lower, -0.177
- GTATCGGA — higher, 0.415
- ATATCGTA — lower, 0.11
- CAATCGGA — higher, 0.394
- CTATCGGA — higher, 0.452
- GTATCGAA — lower, -0.152
- CTATCGTA — lower, -0.17
- AAATCGGA — higher, 0.344
- AACACAGA — lower, -0.116
- AGACCTTA — lower, -0.154
- GCTATAGC — lower, 0.0502
- AGCGGCAA — lower, 0.0491
- CACGCTAA — lower, -0.0232
- ATACCCCC — higher, 0.283
- AACGCCCC — higher, 0.128
- AAGGACAG — lower, -0.182
- AAATCGGG — higher, 0.246
- ATATCGGG — higher, 0.436
- ATATCGTG — lower, -0.0299
- AATCCGAG — higher, 0.338
- ATTCCGAC — higher, 0.307
- CTTCCGAA — higher, 0.324
- ATTCCAAG — lower, -0.177
- ATTCCGAA — higher, 0.375
- ATTCCGAG — higher, 0.397
- AAGTCGGG — higher, 0.153
- AAACCACG — lower, -0.0117
- AAAGTCCA — lower, -0.0824
- CAAGTCCG — higher, 0.39
- AAAGTCCT — higher, 0.157
- AAAGTCCG — higher, 0.446
- CAAGTCCC — lower, -0.181
- CAAGTCCA — lower, -0.222
- CATCCTCA — lower, -0.154
- AATCAAAG — lower, -0.129
- AGCGGTCG — higher, 0.123
- GGCTAAAA — lower, 0.0064
- CGAGATAA — higher, 0.164
- GGTGATAA — higher, 0.378
- CGAGATAC — higher, 0.188
- GGATATAA — higher, 0.382
- GGATATAC — higher, 0.319
- CGATATAA — higher, 0.308
- AGAGATAA — lower, 0.00783
- GGTGATAC — higher, 0.14
- GGAGATAC — higher, 0.438
- CGTGATAA — lower, -0.0733
- AGAGATAC — lower, -0.0992
- GGAGATAA — higher, 0.455
- CGGAAGCC — higher, 0.199
- GAGCGTGA — lower, -0.183
- AGTGCACT — lower, -0.0451
- AACTTCTG — lower, -0.205
- CTGGTAGA — lower, -0.2
- GAACACGA — lower, -0.0354
- ACCTGAAT — lower, -0.104
- CAGCCCTA — lower, -0.0376
- AGTTATCG — higher, 0.382
- ACTTATCA — lower, -0.148
- CCTTATCG — higher, 0.241
- AGTTATCC — lower, 0.106
- ACTTATCG — higher, 0.415
- AGTTATCA — lower, -0.0683
- AGCGCGGA — higher, 0.223
- GCGACAGC — lower, 0.0479
- CCCCGATC — higher, 0.35
- GCACGATA — lower, 0.0171
- ACCCGATG — higher, 0.3
- CCCCGAAA — higher, 0.348
- GCCCGATA — higher, 0.423
- CCCCGATA — higher, 0.44
- ACCCGATA — higher, 0.439
- GCCCGACA — higher, 0.255
- ACCCGATC — higher, 0.244
- CTTAGGAC — lower, -0.283
- AGGGGGAC — lower, -0.213
- ATCCGCCA — higher, 0.181
- ATCCGCCG — higher, 0.375
- ATCCGCCC — higher, 0.243
- AACAAAGT — lower, 0.00728
- GCGGTGGA — lower, 0.0678
- ACGGTGGA — lower, -0.062
- CCGGTGGA — higher, 0.39
